Results on 3 targets are retold here after the supplement of paper PMC12819154, “High-throughput peptide-centric local stability assay extends protein–ligand identification to membrane proteins, tissues and bacteria” (Nature Structural & Molecular Biology, 2025).

Sequence of UniProt Q9P289 (Q9P289 whole entry, looked up): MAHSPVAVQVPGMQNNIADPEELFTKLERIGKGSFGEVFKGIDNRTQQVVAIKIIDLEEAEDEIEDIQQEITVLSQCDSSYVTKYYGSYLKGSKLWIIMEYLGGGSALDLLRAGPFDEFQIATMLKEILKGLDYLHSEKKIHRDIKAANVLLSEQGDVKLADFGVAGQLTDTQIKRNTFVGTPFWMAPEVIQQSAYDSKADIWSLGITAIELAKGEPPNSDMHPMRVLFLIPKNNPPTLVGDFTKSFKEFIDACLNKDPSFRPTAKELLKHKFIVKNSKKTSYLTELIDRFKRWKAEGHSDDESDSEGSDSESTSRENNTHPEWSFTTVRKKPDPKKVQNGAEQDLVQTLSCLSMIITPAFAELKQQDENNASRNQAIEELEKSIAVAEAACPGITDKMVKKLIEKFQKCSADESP
Sequence of UniProt P41240 (P41240 whole entry, looked up): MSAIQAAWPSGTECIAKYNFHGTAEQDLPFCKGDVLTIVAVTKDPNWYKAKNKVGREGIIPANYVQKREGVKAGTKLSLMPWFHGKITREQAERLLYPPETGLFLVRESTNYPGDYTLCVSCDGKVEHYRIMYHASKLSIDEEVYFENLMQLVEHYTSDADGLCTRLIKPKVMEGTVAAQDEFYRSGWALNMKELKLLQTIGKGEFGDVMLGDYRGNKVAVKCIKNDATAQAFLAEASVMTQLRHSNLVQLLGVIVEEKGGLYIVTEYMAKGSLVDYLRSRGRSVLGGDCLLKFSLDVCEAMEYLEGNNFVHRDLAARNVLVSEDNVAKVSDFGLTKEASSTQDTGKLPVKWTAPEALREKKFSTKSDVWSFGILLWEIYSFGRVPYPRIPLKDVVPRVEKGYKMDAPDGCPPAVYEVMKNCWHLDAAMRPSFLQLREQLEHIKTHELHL

Compound in this experiment: Cc1nc(Nc2ncc(C(=O)Nc3c(C)cccc3Cl)s2)cc(N2CCN(CCO)CC2)n1 [dasatinib]
Kind of experiment: log2 fold change of tryptic peptide abundance, ligand vs vehicle (limited proteolysis) (log2 ratio); higher = more trypsin-susceptible (destabilized). The note with it: ligand concentration: 5 uM; sample: K562 cleared lysate.
With “UniProt P46781 (peptide sequence: ELLTLDEKDPRR, peptide start residue: 59)”, the log2 fold change was -0.304.
As for “CSK (peptide sequence: SGWALNMK, peptide start residue: 186) (UniProt P41240)”, the log2 fold change was -0.697.
For “UniProt Q9P289 (peptide sequence: GSFGEVFK, peptide start residue: 33)” the value was -0.606.
